Drawing on PubChem BioAssay (NCATS), this text covers Potency for 37 molecules.

Results filed as inconclusive are left out. Where a call stands in place of a potency, no number is given. Activity calls are given as the source filed them. The call rests on the fitted dose curve; in most records, active means well fitted curve in the direction sought with a large enough effect; inconclusive means small, poorly fitted or top-dose-only effect, or another doubt; inactive means no such curve, though single readings can be large; an effect the other way counts as inactive or inconclusive.
Potency means the concentration at half of the fitted maximal effect.

One assay is described as follows: qHTS for differential inhibitors of proliferation of Plasmodium falciparum line Dd2 (AID 1882). Further: nearly all actives have a fitted effect of over 65% in size. The settings on record: Potency: Plasmodium falciparum Dd2 proliferation inhibition; series mostly up to 28.7 µM. In outline:
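SYBR Green DNA fluorescence (ex 485, em 535 nm) after overnight lysis quantifies parasite growth; compound exposure lasted 72 h at 37 C on infected red cells at 2.5% hematocrit, 0.3% parasitemia (final). Artemisinin 0.29 uM and vehicle wells define normalization.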
In general terms: In qHTS, concentration-response curves come from the screen itself.
In the case of `COc1ccccc1N1CCN(CCCCNC(=O)c2ccc3ccccc3c2)CC1`, the Potency is 10 µM (active).

Take `COc1ccc(NC(=O)c2ccc(-c3ccc(-c4noc(C)n4)cc3C)cc2)cc1N1CCN(C)CC1`: the Potency was 5.62 µM (active).

For the molecule `COC(=O)C(N)Cc1ccc(Cl)cc1` (centres undefined), the Potency entry was “inactive”.

For the molecule `O[Si](CCCN1CCCCC1)(c1ccc(F)cc1)C1CCCCC1` (centres undefined), the Potency is 0.141 µM (active).

For the molecule `Cn1ccnc1`, the Potency entry is “inactive”.

As for `Cn1cc(C(F)(F)F)nc1-c1ccc(OCC(O)CNCCOc2ccc(O)c(C(N)=O)c2)cc1` (centres undefined), the Potency entry is “inactive”.

`NCC(O)C1CCCCCCC1` (centres undefined): the Potency is 8.91 µM (active).

In the case of `N[C@@H](CS(=O)O)C(=O)O`, the Potency entry was “inactive”.

Take `Oc1ccc(Cn2cc[nH]c2=S)cc1`: the Potency entry is “inactive”.

In the case of `N#CC(=C(\N)Sc1ccccc1N)/C(C#N)=C(/N)Sc1ccccc1N`, the Potency was 7.08 µM (active).

Take `CC(C)NCC(O)COc1ccc(CC(N)=O)cc1` (centres undefined): the Potency entry is “inactive”.

As for `CCC1(O)CC2CN(CCc3c([nH]c4ccccc34)[C@@](C(=O)OC)(c3cc4c(cc3OC)N(C)C3[C@]45CCN4CC=C[C@@](CC)([C@@H](OC(C)=O)[C@]3(O)C(=O)OC)[C@H]45)C2)C1` (some centres undefined), the Potency was 0.398 µM (active).

`O=C(O)/C=C/c1ccc(O)c(O)c1`: the Potency result was “inactive”.

Consider `CCCCCCN(CCCCCC)C(=O)Cc1c(-c2ccc(F)cc2)[nH]c2ccccc12`, for which the Potency is 10 µM (active).

Consider `CCCCCCCCCCCCCCCCCCOC[C@H](COP(=O)([O-])OCC[N+](C)(C)C)OC`, for which the Potency entry is “inactive”.

Consider `CCCN(CCc1ccccc1)C1CCc2c(O)cccc2C1` (centres undefined), for which the Potency is 2 µM (active).

Regarding `COc1ccc(-c2ccc(N)[n+](CCCC(=O)O)n2)cc1`, the Potency result is “inactive”.

With `N[C@H](C(=O)O)[C@H]1C[C@@H]1C(=O)O`, the Potency entry was “inactive”.

`CCCCCCCCCC(=O)NC(CN1CCOCC1)[C@H](O)c1ccccc1` (some centres undefined): the Potency was 2.24 µM (active).

In the case of `N=C(N)c1ccc(OCCCCCOc2ccc(C(=N)N)cc2)cc1` (tested in a mixture with another compound), the Potency was 1 µM (active).

For `CN(C)C(=O)/N=N/C(=O)N(C)C`, the Potency entry was “inactive”.

For the molecule `CCCCCCCCCCCCCCSCC(=O)O`, the Potency result was “inactive”.

As to `C=CC[C@H](N)C(=O)O`, the Potency entry is “inactive”.

`CN(C)S(=O)(=O)c1ccc2c(c1)/C(=C/c1cc3c([nH]1)CCCC3)C(=O)N2`: the Potency was 7.08 µM (active).

For the molecule `CCCCC[C@H](CC(=O)NO)C(=O)N[C@H](C(=O)N1CCC[C@H]1CO)C(C)C`, the Potency was 3.55 µM (active).

Take `CCCCS(=N)(=O)CC[C@H](N)C(=O)O` (some centres undefined): the Potency entry was “inactive”.

For `Nc1ncnc2c1c(-c1ccc(Oc3ccccc3)cc1)cn2C1CCCC1`, the Potency is 7.94 µM (active).

For the molecule `Cc1ccc([N+](=O)[O-])cc1S(=O)(=O)N(C)C`, the Potency entry was “inactive”.

With `COc1ccc2c(c1)CCC1C2CC[C@@]2(C)C1CC[C@@H]2NCCCCCCN1C(=O)C=CC1=O` (some centres undefined), the Potency entry was “inactive”.

For the molecule `CC(C)(C)c1cc(/C=C(\C#N)C(N)=S)cc(C(C)(C)C)c1O`, the Potency is 8.91 µM (active).

Turning to `CN1C2CCC1CC(OC(c1ccccc1)c1ccccc1)C2` (centres undefined), the Potency was 4.47 µM (active).

On to `CC(N)(Cc1ccc(O)cc1)C(=O)O` (centres undefined), for which the Potency result is “inactive”.

For the molecule `C=CCN1CCc2cc(O)c(O)cc2C(c2ccccc2)C1` (centres undefined), the Potency was 12.6 µM (active).

Turning to `CC(N)=O`, the Potency result is “inactive”.

Turning to `CCN(c1nc(N)c(C(=O)N=C(N)N)nc1Cl)C(C)C`, the Potency result is “inactive”.

Turning to `[Li+]`, the Potency entry was “inactive”.

Consider `NCCC1CCCC(CCN)N1` (centres undefined), for which the Potency entry is “inactive”.

Another assay is described as follows: qHTS for differential inhibitors of proliferation of Plasmodium falciparum line W2 (AID 1883).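 Further: parasites grown with compound for 72 h before lysis and staining.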 Conditions: Potency: Plasmodium falciparum W2 proliferation inhibition; series mostly up to 28.7 µM.
Turning to `COc1ccccc1N1CCN(CCCCNC(=O)c2ccc3ccccc3c2)CC1`, the Potency was 2.51 µM (active).

As to `COc1ccc(NC(=O)c2ccc(-c3ccc(-c4noc(C)n4)cc3C)cc2)cc1N1CCN(C)CC1`, the Potency was 3.98 µM (active).

For `COC(=O)C(N)Cc1ccc(Cl)cc1` (centres undefined), the Potency result was “inactive”.

Turning to `O[Si](CCCN1CCCCC1)(c1ccc(F)cc1)C1CCCCC1` (centres undefined), the Potency was 0.0631 µM (active).

Take `Cn1ccnc1`: the Potency result was “inactive”.

For `Cn1cc(C(F)(F)F)nc1-c1ccc(OCC(O)CNCCOc2ccc(O)c(C(N)=O)c2)cc1` (centres undefined), the Potency was 10 µM (active).

Consider `NCC(O)C1CCCCCCC1` (centres undefined), for which the Potency was 3.16 µM (active).

Turning to `N[C@@H](CS(=O)O)C(=O)O`, the Potency result was “inactive”.

Take `Oc1ccc(Cn2cc[nH]c2=S)cc1`: the Potency result is “inactive”.

For the molecule `N#CC(=C(\N)Sc1ccccc1N)/C(C#N)=C(/N)Sc1ccccc1N`, the Potency was 2.82 µM (active).

Regarding `CC(C)NCC(O)COc1ccc(CC(N)=O)cc1` (centres undefined), the Potency entry was “inactive”.

On to `CCC1(O)CC2CN(CCc3c([nH]c4ccccc34)[C@@](C(=O)OC)(c3cc4c(cc3OC)N(C)C3[C@]45CCN4CC=C[C@@](CC)([C@@H](OC(C)=O)[C@]3(O)C(=O)OC)[C@H]45)C2)C1` (some centres undefined), for which the Potency was 0.794 µM (active).

As for `O=C(O)/C=C/c1ccc(O)c(O)c1`, the Potency result was “inactive”.

On to `CCCCCCN(CCCCCC)C(=O)Cc1c(-c2ccc(F)cc2)[nH]c2ccccc12`, for which the Potency is 3.55 µM (active).

On to `CCCCCCCCCCCCCCCCCCOC[C@H](COP(=O)([O-])OCC[N+](C)(C)C)OC`, for which the Potency entry was “inactive”.

Consider `CCCN(CCc1ccccc1)C1CCc2c(O)cccc2C1` (centres undefined), for which the Potency was 1 µM (active).

Regarding `COc1ccc(-c2ccc(N)[n+](CCCC(=O)O)n2)cc1`, the Potency result is “inactive”.

Consider `N[C@H](C(=O)O)[C@H]1C[C@@H]1C(=O)O`, for which the Potency result is “inactive”.

Turning to `CCCCCCCCCC(=O)NC(CN1CCOCC1)[C@H](O)c1ccccc1` (some centres undefined), the Potency was 1.58 µM (active).

With `N=C(N)c1ccc(OCCCCCOc2ccc(C(=N)N)cc2)cc1` (tested in a mixture with another compound), the Potency was 0.355 µM (active).

Take `CN(C)C(=O)/N=N/C(=O)N(C)C`: the Potency result is “inactive”.

Turning to `CCCCCCCCCCCCCCSCC(=O)O`, the Potency entry is “inactive”.

Consider `C=CC[C@H](N)C(=O)O`, for which the Potency result is “inactive”.

As for `CN(C)S(=O)(=O)c1ccc2c(c1)/C(=C/c1cc3c([nH]1)CCCC3)C(=O)N2`, the Potency was 3.55 µM (active).

Regarding `CCCCC[C@H](CC(=O)NO)C(=O)N[C@H](C(=O)N1CCC[C@H]1CO)C(C)C`, the Potency is 2.51 µM (active).

`CCCCS(=N)(=O)CC[C@H](N)C(=O)O` (some centres undefined): the Potency was 8.91 µM (active).

`Nc1ncnc2c1c(-c1ccc(Oc3ccccc3)cc1)cn2C1CCCC1`: the Potency was 3.55 µM (active).

As for `Cc1ccc([N+](=O)[O-])cc1S(=O)(=O)N(C)C`, the Potency entry was “inactive”.

As for `COc1ccc2c(c1)CCC1C2CC[C@@]2(C)C1CC[C@@H]2NCCCCCCN1C(=O)C=CC1=O` (some centres undefined), the Potency result was “inactive”.

Regarding `CC(C)(C)c1cc(/C=C(\C#N)C(N)=S)cc(C(C)(C)C)c1O`, the Potency is 2.82 µM (active).

For the molecule `CN1C2CCC1CC(OC(c1ccccc1)c1ccccc1)C2` (centres undefined), the Potency was 1.41 µM (active).

Take `CC(N)(Cc1ccc(O)cc1)C(=O)O` (centres undefined): the Potency result was “inactive”.

Regarding `C=CCN1CCc2cc(O)c(O)cc2C(c2ccccc2)C1` (centres undefined), the Potency is 7.94 µM (active).

For `CC(N)=O`, the Potency result is “inactive”.

As for `CCN(c1nc(N)c(C(=O)N=C(N)N)nc1Cl)C(C)C`, the Potency is 7.94 µM (active).

For the molecule `[Li+]`, the Potency entry was “inactive”.

`NCCC1CCCC(CCN)N1` (centres undefined): the Potency entry was “inactive”.
